Data on 25 molecules can be found in PubChem BioAssay (Tox21).

Experiment [1] in a line: qHTS assay for small molecule agonists of the p53 signaling pathway (AID 651631; calls by dose curve; also: nearly all actives have a fitted effect of over 15% in size; also: potency is read from the fitted curve at half-maximal effect). The procedure, abridged:
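Readout was fluorescence from the LiveBLAzer FRET substrate, applied for 2 h at room temperature after 16 h compound exposure at 37 °C. Cells were the p53RE-bla HCT-116 line, with beta-lactamase driven by p53 response elements.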
For orientation: In qHTS, concentration-response curves come from the screen itself.

A short description of experiment [2]: qHTS assay for small molecules that induce genotoxicity in human embryonic kidney cells expressing luciferase-tagged ATAD5 (AID 651632). Also: nearly all actives have a fitted effect of over 15% in size. Also: potency is read from the fitted curve at half-maximal effect. The method in brief: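 Genotoxicity read-out via ATAD5-luciferase: HEK293T cells, 16 hr compound incubation at 37C, Amplite detection.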
Experiment [3] is described as follows: qHTS assay for small molecule disruptors of the mitochondrial membrane potential - cell viability (AID 720634; calls by dose curve; also: nearly all actives have a fitted effect of over 20% in size; also: potency is read from the fitted curve at half-maximal effect). The procedure, abridged:
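Human hepatoma HepG2 cells were treated for 1 hr with test chemicals, then given m-MPI dye and CellTiter-Glo. Cell viability reflects luminescence proportional to cellular ATP.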

Experiment [4] is described as follows: qHTS assay to test for compound auto fluorescence at 590 nm (red) in HepG2 cells (AID 720674). The procedure, abridged: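 Fluorescence at 590 nm emission following 540 nm excitation was recorded from HepG2 wells one hour after compound transfer, with DMSO-only wells as vehicle and Rose Bengal sodium equivalency as the scale.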
Experiment [5] can be described thus: qHTS assay to test for compound auto fluorescence at 535 nm (green) in HepG2 cells (AID 720675).
The nature of experiment [6]: qHTS assay to test for compound auto fluorescence at 460 nm (blue) in HEK293 cells (AID 720678). The procedure, abridged:
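HEK293, 2,000 cells/well, 10% dialyzed FBS; attach 4-5 hr 37C; pin compound or DMSO; o/n 37C/5% CO2; fluorescence 405/460 nm; triamterene-equivalent units.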

The nature of experiment [7]: qHTS assay to test for compound auto fluorescence at 590 nm (red) in HEK293 cells (AID 720679). The procedure, abridged: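 Intensity at 540nm excitation and 590nm emission is reported as Rose Bengal sodium-equivalent autofluorescence. Measurements followed overnight exposure (37C, 5% CO2) of HEK293 cells, 2,000 per well, to 23 nL compound.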
Experiment [8] is described as follows: qHTS assay for small molecule agonists of the p53 signaling pathway - cell viability (AID 651633; calls by dose curve; also: nearly all actives have a fitted effect of over 30% in size; also: potency is read from the fitted curve at half-maximal effect). The procedure, abridged: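 p53RE-bla cells were treated with compound for 16 hours at 37 C. Cytotoxicity was then measured as CellTiter-Glo luminescence after 30 min at room temperature.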
The nature of experiment [9]: qHTS assay for small molecules that induce genotoxicity in human embryonic kidney cells expressing luciferase-tagged ATAD5 - cell viability (AID 651634; calls by dose curve; also: nearly all actives have a fitted effect of over 25% in size). The method in brief:
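Live-cell protease activity (CellTiter-Fluor, fluorescence) indicates viability. HEK293T cells with luciferase-tagged ATAD5; 15.5 hr compound treatment at 37C.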

Experiment [10] can be described thus: qHTS assay for small molecule disruptors of the mitochondrial membrane potential (AID 720635). Also: potency is read from the fitted curve at half-maximal effect. The procedure, abridged: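 HepG2 cells exposed to compound 1 hr at 37C, then Mito-MPS dye 30 min. Ratio read of aggregate (540/590 nm) versus monomer (490/535 nm) fluorescence.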

SMILES strings stand for the structures. Several values for one entry are separate records, joined by “and”; a condition that tells them apart may be missing. Equal entries are not always repeated. Inconclusive results are not listed. A structure can be active in one record and inactive in another. Activity calls are given as the source filed them. Unless noted, calls follow the shape of the dose curve; as a rule, active = well fitted curve in the direction sought with a large enough effect in the repeat runs; inconclusive = weak or mixed curves; inactive = no such curve, though single readings can be large; an effect the other way counts as inactive or inconclusive.

For `CNCCCC12CCC(c3ccccc31)c1ccccc12`, the Potency result in [1], in [2], in experiment [3], in experiment [4], in experiment [5] and in experiment [7] was “inactive” each time. The outcome in experiment [6] was inactive.
With `NNc1ccc(C(=O)O)cc1`, the Potency entry in experiment [1], in experiment [8], in experiment [9], in experiment [3], in experiment [4] and in experiment [5] was “inactive” throughout. Also, the Potency entry in [7] was “inactive”. The molecule was classed as inactive in experiment [6].
Take `Cc1cccc(N(C)C(=S)Oc2ccc3ccccc3c2)c1`: the Potency entry in experiment [1], in [2], in experiment [4], in experiment [5] and in experiment [7] was “inactive” in each case. For the same molecule, the Potency entry was “inactive and 17.2 µM (active)” in [8]; “inactive and 21.7 µM (active)” in experiment [10]. Further, in experiment [6], the call was inactive.
Consider `Cc1[nH]c(=O)c(C#N)cc1-c1ccncc1`, for which the Potency result in experiment [1], in [8], in [3], in experiment [4], in experiment [5] and in experiment [7] was “inactive” each time. The outcome in experiment [6] was inactive.
Regarding `CCC(C)(O)CCCC(C)C` (centres undefined), the Potency result in [1], in experiment [2], in experiment [8], in [3], in experiment [10] and in experiment [4] was “inactive” in each case. The Potency entry in experiment [7] is “inactive”. The molecule was called inactive in [6].
For `CCCCOCCOCCOCCO`, the Potency result in experiment [1], in experiment [2], in experiment [8], in experiment [9], in experiment [4] and in experiment [7] was “inactive” in each case. Besides, in experiment [6], the outcome was inactive.
Consider `CC(CCC(=O)O)(c1ccc(O)cc1)c1ccc(O)cc1`, for which the Potency entry in experiment [1], in experiment [2], in experiment [8], in [10], in [4] and in [5] was “inactive” throughout. Moreover, the Potency result in experiment [7] is “inactive”. In addition, the call in [6] was inactive.
`O=C(Nc1ccc(Cl)cc1)Nc1ccc(Cl)c(Cl)c1`: the Potency in experiment [1] was 7.5 µM (active) and 5.42 µM (active) and 15.4 µM (active); in [10] it was 150 nM (active) and 68.2 nM (active) and 86.3 nM (active). The Potency result in [2], in [8], in [4] and in [7] was “inactive” in each case. Further, the result in [6] was inactive.
As to `CC(C)CC(C)(O)C#CC(C)(O)CC(C)C` (centres undefined), the Potency entry in [1], in experiment [8], in experiment [4], in [5] and in experiment [7] was “inactive” throughout. Also, the Potency in experiment [10] was 47.6 µM (active) and 48.6 µM (active). Also, the call in experiment [6] was inactive.
Turning to `CC(C)OB(OC(C)C)OC(C)C`, the Potency entry in experiment [1], in experiment [2], in experiment [8], in [3], in [10] and in experiment [4] was “inactive” in each case. In addition, the Potency entry in [5] and in experiment [7] was “inactive” in each case. The result in [6] was inactive.
With `OC1CCCCCCCCCCC1`, the Potency entry in [1], in [2], in [8], in experiment [3], in experiment [4] and in experiment [5] was “inactive” in each case. Besides, in experiment [7], the Potency result is “inactive”. For the same molecule, the Potency in [10] was 55 µM (active) and 54.5 µM (active). Further, the outcome in experiment [6] was inactive.
In the case of `C=CC(C)(CCC=C(C)C)OC(C)=O` (centres undefined), the Potency result in experiment [1], in experiment [2], in experiment [8], in experiment [3], in experiment [10] and in experiment [4] was “inactive” throughout. Moreover, the Potency result in [5] and in [7] was “inactive” in each case. Moreover, the result in experiment [6] was inactive.
Take `CC(=O)c1ccccn1`: the Potency entry in [1], in experiment [2], in experiment [8], in [10], in experiment [4] and in experiment [7] was “inactive” throughout. The molecule was classed as inactive in [6].
In the case of `C#C[C@]1(O)CC[C@H]2[C@@H]3CCC4=Cc5oncc5C[C@]4(C)[C@H]3CC[C@@]21C`, the Potency entry in experiment [1], in experiment [2], in experiment [8], in experiment [4], in experiment [5] and in experiment [7] was “inactive” throughout. Moreover, in [6], the molecule was classed as inactive.
With `COc1ccc(C(=O)CC(=O)c2ccc(C(C)(C)C)cc2)cc1`, the Potency entry in [1], in [2], in [8], in experiment [4], in [5] and in [7] was “inactive” throughout. Also, the Potency result in experiment [3] was “inactive and 18.5 µM (active)”; in experiment [10] it was “inactive and 16.5 µM (active)”. For the same molecule, in experiment [6], the molecule was called inactive.
`CCC(C)CO` (centres undefined): the Potency result in experiment [1], in experiment [2], in [8], in experiment [10], in experiment [4] and in [7] was “inactive” in each case. Moreover, in experiment [6], the molecule was classed as inactive.
On to `O=C(/C=C/c1ccccc1)OCc1ccccc1`, for which the Potency entry in [1], in experiment [2], in experiment [8], in [9], in experiment [4] and in experiment [7] was “inactive” throughout. In addition, the call in experiment [6] was inactive.
In the case of `CC(C)Oc1ccc2c(=O)c(-c3ccccc3)coc2c1`, the Potency result in experiment [1], in experiment [8], in [9], in [4] and in [7] was “inactive” throughout. Besides, the Potency in experiment [2] is 1.19 µM (active) and 2.66 µM (active). Besides, the molecule was classed as inactive in experiment [6].
For `O=C(OCc1ccccc1)c1ccccc1O`, the Potency entry in experiment [1], in experiment [8], in experiment [3], in experiment [4] and in [7] was “inactive” throughout. For the same molecule, the Potency in experiment [10] was 61.1 µM (active). For the same molecule, the molecule was called inactive in experiment [6].
Consider `Cc1cccc([N+](=O)[O-])c1C`, for which the Potency entry in [1], in experiment [2], in [8], in [3], in experiment [10] and in experiment [4] was “inactive” in each case. Besides, the Potency result in experiment [5] and in experiment [7] was “inactive” throughout. In addition, the call in experiment [6] was inactive.
As for `OCCO`, the Potency entry in [1], in experiment [2], in experiment [8], in experiment [3], in experiment [10] and in experiment [4] was “inactive” throughout. Also, the Potency entry in [5] and in [7] was “inactive” throughout. Besides, the result in [6] was inactive.
`Nc1ccccc1N`: the Potency in experiment [1] is 62.6 µM (active) and 27.3 µM (active); in experiment [2], 2.43 µM (active); in experiment [10] it was 314 nM (active) and 686 nM (active). Further, the Potency result in experiment [8], in experiment [3], in experiment [4] and in experiment [7] was “inactive” each time. Besides, the call in [6] was inactive.
As to `c1ccc2c(c1)c1cccc3ccc4cccc2c4c31`, the Potency is 60.7 µM (active) in experiment [1]; 3.04 µM (active) and inactive in experiment [8]; 30.6 µM (active) in [10]. Further, the Potency result in experiment [2], in experiment [3], in [4], in [5] and in experiment [7] was “inactive” throughout. The molecule was classed as inactive in experiment [6].
For `Nc1ncnc2nc[nH]c12`, the Potency result in [1], in experiment [2], in [8], in experiment [4], in [5] and in experiment [7] was “inactive” in each case. Moreover, in [6], the outcome was inactive.
For the molecule `COc1cccc2c1C(=O)c1c(O)c3c(c(O)c1C2=O)C[C@@](O)(C(=O)CO)C[C@@H]3O[C@H]1C[C@H](N)[C@H](O)[C@H](C)O1`, the Potency entry in experiment [1] was “inactive and 596 nM (active) and 243 nM (active)”; in [2], “inactive and 376 nM (active)”; in experiment [10] it was “inactive and 2.73 µM (active)”. Besides, the Potency entry in [8], in experiment [4] and in experiment [7] was “inactive” each time. Also, the outcome in experiment [6] was inactive.
